The values that follow come from ChEMBL document CHEMBL1961873, “Compounds: GSK PKIS; Assays: Nanosyn kinase panel” (2012).

Assay [1] concerns the target Dual specificity protein kinase CLK3 (Homo sapiens) (UniProt P49761). As to conditions: at 1 µM.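 Further: each value is the mean inhibition of CLK3.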
The target of assay [2] is Dual specificity tyrosine-phosphorylation-regulated kinase 1A (Homo sapiens) (UniProt Q13627). As to conditions: at 0.1 µM.
Assay [3] has the same target. As to conditions: at 1 µM.
The target in assay [4] is Dual specificity tyrosine-phosphorylation-regulated kinase 1B (Homo sapiens) (UniProt Q9Y463). The following applies: at 0.1 µM.
Sequence of Dual specificity tyrosine-phosphorylation-regulated kinase 1B (Homo sapiens) (Q9Y463 whole entry, looked up): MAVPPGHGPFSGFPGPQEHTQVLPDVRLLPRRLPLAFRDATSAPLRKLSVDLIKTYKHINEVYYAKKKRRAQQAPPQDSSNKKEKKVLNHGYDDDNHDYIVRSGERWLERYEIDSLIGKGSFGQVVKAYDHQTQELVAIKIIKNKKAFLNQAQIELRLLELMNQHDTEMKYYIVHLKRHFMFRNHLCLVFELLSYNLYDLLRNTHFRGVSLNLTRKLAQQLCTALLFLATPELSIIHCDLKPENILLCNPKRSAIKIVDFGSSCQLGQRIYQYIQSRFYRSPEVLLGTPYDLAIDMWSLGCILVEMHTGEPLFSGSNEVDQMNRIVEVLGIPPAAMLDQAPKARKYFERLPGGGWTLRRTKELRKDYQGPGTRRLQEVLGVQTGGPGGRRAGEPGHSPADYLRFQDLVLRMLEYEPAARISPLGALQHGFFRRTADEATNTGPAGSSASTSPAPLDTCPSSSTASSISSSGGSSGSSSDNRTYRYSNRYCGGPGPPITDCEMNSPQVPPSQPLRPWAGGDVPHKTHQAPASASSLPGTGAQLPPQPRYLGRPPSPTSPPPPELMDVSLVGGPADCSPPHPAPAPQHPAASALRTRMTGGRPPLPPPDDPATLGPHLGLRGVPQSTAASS
Assay [5] has the same target. As to conditions: at 1 µM.
Assay [6] concerns the target T1, Dual specificity tyrosine-phosphorylation-regulated kinase 2 (Homo sapiens) (UniProt Q92630).
T1 sequence (whole entry): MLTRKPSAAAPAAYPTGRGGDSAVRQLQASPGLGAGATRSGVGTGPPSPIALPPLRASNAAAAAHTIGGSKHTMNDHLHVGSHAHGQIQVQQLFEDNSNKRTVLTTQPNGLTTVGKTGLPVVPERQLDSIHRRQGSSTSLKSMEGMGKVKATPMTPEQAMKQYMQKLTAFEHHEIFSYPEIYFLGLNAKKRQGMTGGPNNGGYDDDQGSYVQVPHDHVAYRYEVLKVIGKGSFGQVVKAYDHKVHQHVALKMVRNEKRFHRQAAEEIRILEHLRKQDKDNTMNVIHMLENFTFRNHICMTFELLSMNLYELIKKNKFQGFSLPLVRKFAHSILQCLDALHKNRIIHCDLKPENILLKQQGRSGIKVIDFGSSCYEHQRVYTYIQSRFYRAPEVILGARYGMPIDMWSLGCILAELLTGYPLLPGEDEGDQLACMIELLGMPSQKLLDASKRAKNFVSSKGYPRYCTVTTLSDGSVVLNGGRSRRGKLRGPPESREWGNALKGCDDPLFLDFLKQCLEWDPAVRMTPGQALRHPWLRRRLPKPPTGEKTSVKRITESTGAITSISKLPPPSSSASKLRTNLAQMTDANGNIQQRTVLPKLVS
As to conditions: at 0.1 µM.

For assay [7], the target named is T1, Dual specificity tyrosine-phosphorylation-regulated kinase 2 (Homo sapiens). As to conditions: at 1 µM.
The target in assay [8] is Glycogen synthase kinase-3 alpha (Homo sapiens) (UniProt P49840). The following applies: at 0.1 µM.
Sequence of Glycogen synthase kinase-3 alpha (Homo sapiens) (P49840 2-483 limits assumed): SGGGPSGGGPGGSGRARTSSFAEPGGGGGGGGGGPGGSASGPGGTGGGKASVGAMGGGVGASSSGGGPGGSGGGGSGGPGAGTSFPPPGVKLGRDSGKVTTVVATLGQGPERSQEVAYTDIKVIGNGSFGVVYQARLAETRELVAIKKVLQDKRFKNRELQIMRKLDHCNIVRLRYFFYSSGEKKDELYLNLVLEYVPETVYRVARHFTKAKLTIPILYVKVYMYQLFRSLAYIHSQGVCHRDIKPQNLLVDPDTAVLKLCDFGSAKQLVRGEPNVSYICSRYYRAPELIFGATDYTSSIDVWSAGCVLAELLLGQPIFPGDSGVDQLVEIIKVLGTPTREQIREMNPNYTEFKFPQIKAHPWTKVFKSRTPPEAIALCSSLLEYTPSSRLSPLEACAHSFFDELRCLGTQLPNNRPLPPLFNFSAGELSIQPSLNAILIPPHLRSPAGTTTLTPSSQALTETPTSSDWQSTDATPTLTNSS
For assay [9] the target is unchanged. As to conditions: at 1 µM.
For assay [10], the target named is Glycogen synthase kinase-3 beta (Homo sapiens) (UniProt P49841). The following applies: at 0.1 µM.
Sequence of Glycogen synthase kinase-3 beta (Homo sapiens) (P49841 whole entry, looked up): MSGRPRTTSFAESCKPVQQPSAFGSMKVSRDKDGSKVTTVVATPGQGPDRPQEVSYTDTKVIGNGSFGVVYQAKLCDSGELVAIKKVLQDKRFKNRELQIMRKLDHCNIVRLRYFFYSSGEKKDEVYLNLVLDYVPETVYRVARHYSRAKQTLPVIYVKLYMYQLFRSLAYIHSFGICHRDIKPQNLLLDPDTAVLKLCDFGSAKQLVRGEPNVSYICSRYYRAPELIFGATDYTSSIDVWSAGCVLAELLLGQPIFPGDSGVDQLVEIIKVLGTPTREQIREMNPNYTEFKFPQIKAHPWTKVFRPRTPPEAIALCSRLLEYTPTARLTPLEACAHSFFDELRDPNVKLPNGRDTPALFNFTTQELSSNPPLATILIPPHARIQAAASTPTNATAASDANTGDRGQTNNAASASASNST
For assay [11] the target is unchanged. The following applies: at 1 µM.
The target of assay [12] is Homeodomain-interacting protein kinase 1 (Homo sapiens) (UniProt Q86Z02). The following applies: at 0.1 µM.
Sequence of Homeodomain-interacting protein kinase 1 (Homo sapiens) (Q86Z02 whole entry, looked up): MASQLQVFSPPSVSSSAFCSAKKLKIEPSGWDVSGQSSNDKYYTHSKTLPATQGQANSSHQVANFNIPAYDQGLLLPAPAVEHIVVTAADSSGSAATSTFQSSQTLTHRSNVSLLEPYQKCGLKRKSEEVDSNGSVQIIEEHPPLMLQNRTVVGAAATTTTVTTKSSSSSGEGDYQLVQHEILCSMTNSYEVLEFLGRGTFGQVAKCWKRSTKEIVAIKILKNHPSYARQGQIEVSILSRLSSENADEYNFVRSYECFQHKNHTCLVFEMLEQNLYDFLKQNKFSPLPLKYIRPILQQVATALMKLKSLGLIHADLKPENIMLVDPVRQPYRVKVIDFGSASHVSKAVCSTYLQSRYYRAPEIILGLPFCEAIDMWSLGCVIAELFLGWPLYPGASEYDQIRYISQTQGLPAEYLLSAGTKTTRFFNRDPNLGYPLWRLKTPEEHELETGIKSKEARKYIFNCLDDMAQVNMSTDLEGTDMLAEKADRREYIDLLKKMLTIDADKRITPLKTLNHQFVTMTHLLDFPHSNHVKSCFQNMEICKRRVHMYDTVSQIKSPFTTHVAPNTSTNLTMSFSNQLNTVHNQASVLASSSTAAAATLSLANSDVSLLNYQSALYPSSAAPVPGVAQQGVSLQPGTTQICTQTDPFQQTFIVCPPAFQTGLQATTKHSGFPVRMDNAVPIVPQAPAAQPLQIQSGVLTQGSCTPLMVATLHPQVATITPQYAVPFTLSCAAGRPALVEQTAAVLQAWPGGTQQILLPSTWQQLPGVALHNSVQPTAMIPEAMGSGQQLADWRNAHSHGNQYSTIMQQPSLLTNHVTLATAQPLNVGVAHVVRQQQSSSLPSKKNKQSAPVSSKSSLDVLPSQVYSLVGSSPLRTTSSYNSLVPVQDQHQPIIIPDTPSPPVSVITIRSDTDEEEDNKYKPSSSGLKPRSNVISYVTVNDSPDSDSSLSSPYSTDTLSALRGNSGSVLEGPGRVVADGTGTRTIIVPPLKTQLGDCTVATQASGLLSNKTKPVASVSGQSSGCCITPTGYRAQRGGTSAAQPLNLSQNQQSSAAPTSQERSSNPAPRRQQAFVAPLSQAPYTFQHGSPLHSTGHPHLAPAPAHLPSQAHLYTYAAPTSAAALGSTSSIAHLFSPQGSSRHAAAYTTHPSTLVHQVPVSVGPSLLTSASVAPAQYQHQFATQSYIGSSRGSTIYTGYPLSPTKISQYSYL
The target is the same in assay [13]. The following applies: at 1 µM.
Assay [14] addresses T2, Homeodomain-interacting protein kinase 4 (Homo sapiens) (UniProt Q8NE63).
T2 sequence (whole entry): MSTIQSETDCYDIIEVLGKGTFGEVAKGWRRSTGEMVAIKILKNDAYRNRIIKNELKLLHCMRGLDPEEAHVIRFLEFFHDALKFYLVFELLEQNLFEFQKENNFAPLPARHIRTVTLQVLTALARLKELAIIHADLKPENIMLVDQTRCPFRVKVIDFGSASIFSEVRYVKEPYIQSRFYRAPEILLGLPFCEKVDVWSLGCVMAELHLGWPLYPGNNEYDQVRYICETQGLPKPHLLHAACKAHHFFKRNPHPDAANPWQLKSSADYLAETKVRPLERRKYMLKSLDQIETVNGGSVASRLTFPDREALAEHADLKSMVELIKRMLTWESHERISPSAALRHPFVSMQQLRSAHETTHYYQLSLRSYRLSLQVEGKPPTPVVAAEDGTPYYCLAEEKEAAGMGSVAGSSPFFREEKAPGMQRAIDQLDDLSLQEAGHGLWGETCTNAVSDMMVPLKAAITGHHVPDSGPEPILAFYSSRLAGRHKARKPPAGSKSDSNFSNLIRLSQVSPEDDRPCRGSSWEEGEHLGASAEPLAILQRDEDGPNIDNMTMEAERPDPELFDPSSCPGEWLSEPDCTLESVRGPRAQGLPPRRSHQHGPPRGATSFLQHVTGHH
As to conditions: at 0.1 µM.

Assay [15] has as its target T2, Homeodomain-interacting protein kinase 4 (Homo sapiens). As to conditions: at 1 µM.
In assay [16] the target is Mitogen-activated protein kinase 9 (Homo sapiens) (UniProt P45984). The following applies: at 0.1 µM.
Sequence of Mitogen-activated protein kinase 9 (Homo sapiens) (P45984 whole entry, looked up): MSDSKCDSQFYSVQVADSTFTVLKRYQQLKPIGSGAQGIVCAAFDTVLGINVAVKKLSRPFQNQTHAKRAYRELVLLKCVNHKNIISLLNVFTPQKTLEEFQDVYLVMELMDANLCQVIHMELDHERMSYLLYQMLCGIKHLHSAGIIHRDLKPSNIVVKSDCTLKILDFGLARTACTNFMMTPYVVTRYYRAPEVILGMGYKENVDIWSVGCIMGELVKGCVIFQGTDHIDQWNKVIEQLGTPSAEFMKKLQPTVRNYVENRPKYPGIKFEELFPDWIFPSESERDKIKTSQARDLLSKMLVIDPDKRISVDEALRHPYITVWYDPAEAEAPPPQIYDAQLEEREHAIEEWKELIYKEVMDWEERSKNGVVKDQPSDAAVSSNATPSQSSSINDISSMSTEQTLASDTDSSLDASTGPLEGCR
Assay [17] shares this target. The following applies: at 1 µM.
The target of assay [18] is Mitogen-activated protein kinase 1 (Homo sapiens) (UniProt P28482). The following applies: at 0.1 µM.
Sequence of Mitogen-activated protein kinase 1 (Homo sapiens) (P28482 whole entry): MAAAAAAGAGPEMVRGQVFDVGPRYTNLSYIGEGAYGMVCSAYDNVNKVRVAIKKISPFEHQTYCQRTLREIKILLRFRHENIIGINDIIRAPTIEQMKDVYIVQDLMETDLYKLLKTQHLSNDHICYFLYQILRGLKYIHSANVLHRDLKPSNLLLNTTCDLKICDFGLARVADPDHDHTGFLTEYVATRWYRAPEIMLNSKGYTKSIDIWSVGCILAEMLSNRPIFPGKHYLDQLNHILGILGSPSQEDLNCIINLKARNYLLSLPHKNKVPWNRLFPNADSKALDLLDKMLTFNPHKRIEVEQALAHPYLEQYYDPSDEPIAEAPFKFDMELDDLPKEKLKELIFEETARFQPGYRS
Assay [19] has the same target. As to conditions: at 1 µM.
Assay [20] addresses Mitogen-activated protein kinase 3 (Homo sapiens) (UniProt P27361). The following applies: at 0.1 µM.

Sequence of Dual specificity protein kinase CLK3 (Homo sapiens) (P49761 whole entry, looked up): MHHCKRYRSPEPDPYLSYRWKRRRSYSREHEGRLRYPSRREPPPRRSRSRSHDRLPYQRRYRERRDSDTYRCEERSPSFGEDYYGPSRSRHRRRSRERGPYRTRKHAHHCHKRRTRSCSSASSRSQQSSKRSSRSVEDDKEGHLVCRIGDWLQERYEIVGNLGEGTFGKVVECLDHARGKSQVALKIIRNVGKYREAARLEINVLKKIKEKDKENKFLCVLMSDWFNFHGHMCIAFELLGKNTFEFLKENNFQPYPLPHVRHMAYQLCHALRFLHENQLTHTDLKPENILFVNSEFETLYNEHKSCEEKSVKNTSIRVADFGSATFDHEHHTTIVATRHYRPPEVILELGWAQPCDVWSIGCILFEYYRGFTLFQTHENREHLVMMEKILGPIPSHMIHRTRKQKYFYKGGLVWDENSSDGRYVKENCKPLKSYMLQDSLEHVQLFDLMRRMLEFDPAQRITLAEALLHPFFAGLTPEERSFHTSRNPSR
Sequence of Mitogen-activated protein kinase 3 (Homo sapiens) (P27361 whole entry): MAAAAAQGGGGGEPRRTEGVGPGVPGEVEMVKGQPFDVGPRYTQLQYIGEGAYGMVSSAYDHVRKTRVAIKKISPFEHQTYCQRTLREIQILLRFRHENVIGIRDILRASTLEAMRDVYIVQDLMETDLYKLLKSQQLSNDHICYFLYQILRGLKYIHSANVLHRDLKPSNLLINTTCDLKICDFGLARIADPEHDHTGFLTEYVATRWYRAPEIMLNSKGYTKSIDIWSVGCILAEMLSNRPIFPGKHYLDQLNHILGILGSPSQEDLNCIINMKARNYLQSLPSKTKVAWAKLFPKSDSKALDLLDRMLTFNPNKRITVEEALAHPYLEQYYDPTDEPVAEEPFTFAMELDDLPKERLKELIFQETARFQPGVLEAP

For the compound `CCn1c(-c2nonc2N)nc2c(C#CC(C)(C)O)nc(O[C@@H](CN)c3ccccc3)cc21`, the inhibition in assay [1] was 1.71%; in assay [2], 1.79%; in assay [3] it was 7.95%; in [4], 2.3%; in [5], 9.96%; in [6], -1.27%. In addition, the inhibition is 0.08% in assay [7]; 52.7% in [8]; 86.1% in assay [9]; 53.4% in assay [10]; 84.6% in assay [11]; 10.4% in assay [12]. Also, the inhibition was 55.3% in assay [13]; 3.23% in [14]; 36.3% in [15]; 2.01% in assay [16]; 1.01% in assay [17]; -1.73% in assay [18]. Further, the inhibition in assay [19] came out at 5.15%; in assay [20], 0.9%.
`Cc1cc(-c2ccco2)cc(C)c1/C=C/c1cncc(-c2nn[nH]n2)c1`: the inhibition in [1] was 0.08%; in assay [2], -0.27%; in [3] it was 2.81%; in assay [4] it was -0.75%; in assay [5], 0.15%; in [6] it was -0.1%. The inhibition in assay [7] is -1.43%; in [8], 0.36%; in assay [9], 0.72%; in assay [10], 0.5%; in assay [11], 0.28%; in [12] it was -3.37%. In addition, the inhibition in [13] was -0.75%; in assay [14] it was -0.32%; in [15] it was -0.04%; in [16], 1.02%; in [17] it was 0.6%; in [18], 1.32%. Moreover, the inhibition in [19] worked out at 2.18%; in assay [20], 3.63%.
As to `CCn1c(-c2nonc2N)nc2c(C#CCN)ncc(OCCCN)c21`, the inhibition in assay [1] was -1.34%; in assay [2], 1.67%; in assay [3] it was 4.43%; in assay [4], 5.17%; in assay [5], 7.49%; in assay [6], -2.75%. In addition, the inhibition in assay [7] was -1.66%; in assay [8], 0.52%; in assay [9], 9.28%; in [10], 3.41%; in [11], 14.4%; in assay [12], 3.64%. For the same compound, the inhibition in assay [13] is 2.54%; in assay [14], 1.45%; in [15] it was 2.86%; in assay [16], -2.82%; in assay [17] it was -3.07%; in [18], -2.43%. Also, the inhibition was -4.85% in assay [19] and -3.01% in [20].
`CCn1c(-c2nonc2N)nc2c(C#CC(C)(C)O)ncc(OC[C@@H]3CCCN3)c21`: the inhibition in [1] was -0.53%; in assay [2] it was -0.49%; in assay [3], -0.73%; in [4] it was -2.29%; in [5] it was -1.07%; in assay [6], 0.4%. Further, the inhibition was -2.07% in [7]; 9.78% in assay [8]; 44.4% in [9]; 9.2% in assay [10]; 46.9% in [11]; -6.24% in assay [12]. Further, the inhibition in assay [13] was 6.03%; in [14], 0.03%; in [15] it was 0.31%; in assay [16] it was -0.05%; in assay [17] it was 0.92%; in assay [18] it was 1.59%. Further, the inhibition came out at 1.3% in [19] and 1.69% in assay [20].
On to `Nc1nonc1-c1nc2cnccc2n1C1CCCCC1`, for which the inhibition in assay [1] is 2.98%; in assay [2] it was 34.3%; in assay [3] it was 78%; in assay [4], 23.4%; in [5], 71.2%; in assay [6], -2.75%. For the same compound, the inhibition in assay [7] was -0.12%; in assay [8], 66.1%; in assay [9], 90.8%; in assay [10], 62.5%; in assay [11], 90%; in assay [12], -0.6%. Further, the inhibition in [13] was 16.1%; in [14], 0.63%; in assay [15], 10.3%; in assay [16], -0.52%; in assay [17], -0.67%; in assay [18] it was -1.37%. Further, the inhibition in assay [19] is 1.38%; in assay [20], -0.87%.
`COc1cccc(-n2ncc3c(N/N=C/c4ccncc4)ncnc32)c1`: the inhibition was 19.3% in assay [1]; 28.7% in [2]; 72.3% in assay [3]; 16.2% in assay [4]; 53.9% in assay [5]; 14.2% in [6]. The inhibition in assay [7] was determined as 58.9%; in [8], 85.7%; in assay [9], 90%; in [10], 83.4%; in assay [11] it was 89.2%; in [12] it was 26.6%. For the same compound, the inhibition was found to be 69.8% in assay [13]; 19.6% in assay [14]; 61.3% in assay [15]; 0.79% in [16]; 11.2% in [17]; 5.32% in assay [18]. The values for the inhibition in assay [19] and in assay [20] were 7.16% and 4.96%, respectively.
As for `COc1cc2c(cc1Nc1nc(Nc3ccsc3C(N)=O)c3cc[nH]c3n1)N(C(=O)CN(C)C)CCC2`, the inhibition in [1] was 2.92%; in [2] it was -1.83%; in [3], 0.58%; in [4] it was -0.31%; in assay [5], 4.64%; in [6] it was -0.67%. Further, the inhibition in assay [7] is -2.75%; in assay [8], 1.22%; in assay [9], 0.89%; in assay [10], 1.05%; in [11] it was 2.63%; in assay [12], -2.33%. Further, the inhibition in [13] was found to be 5.85%; in assay [14] it was 2.25%; in assay [15] it was 5.44%; in assay [16], 3.02%; in [17], 8.04%; in [20] it was 2.93%.

Usually inhibition stands for the change of the read-out against control, counted positive when it falls.
